Assay results reported in PubChem BioAssay (NCI).
This is part of a sample that, as a whole, favours compounds with a hit. Of some 79,000 tested, about 15% had one in any assay. Unmarked numbers belong to inactive results. Calls of active or inactive are those of the source. No stated cut-off is given here; in the data, active means growth inhibition above about 70%; inactive means the rest. Where a SMILES comes first, the peptide text is derived from it. The star is where a group is joined. Cbz = O=C(OCc1ccccc1)*; NHNH2 = NN*

How the values were obtained:
[1] = NCI Yeast Anticancer Drug Screen. Data for the rad50 strain (AID 155);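 further: 0% = growth of vehicle-only cultures of the same strain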; details: S. cerevisiae rad50 strain growth inhibition; at 50.0 µM; stronger effect = higher value
In short: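 Vehicle-treated cultures provide the reference for the growth inhibition reported for compound-exposed, repair-deficient yeast.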

[2] = NCI Yeast Anticancer Drug Screen. Data for the mec2-1 strain (AID 157); details: S. cerevisiae mec2-1 strain, at 50.0 µM, stronger effect = higher value
In short: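 mec2-1 yeast strain, carrying an alteration in DNA damage repair or cell cycle control, was exposed to compounds; growth inhibition was measured relative to vehicle-treated controls.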

[3] = NCI Yeast Anticancer Drug Screen. Data for the sgs1 mgt1 strain (AID 161);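 further: 0% = growth of cultures given vehicle only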; details: S. cerevisiae sgs1 mgt1 strain, at 50.0 µM, stronger effect = higher value
In short: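 Yeast cells carrying a defined DNA-repair defect were exposed to test compounds. Growth inhibition was measured relative to vehicle-treated controls.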

[4] = NCI Yeast Anticancer Drug Screen. Data for the cln2 rad14 strain (AID 165);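 further: 0% = growth equal to vehicle treated cultures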; details: S. cerevisiae cln2 rad14 strain, at 50.0 µM, stronger effect = higher value
In short: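 Yeast carrying cln2 and rad14 alterations (cell cycle control and DNA damage repair) were exposed to compounds. Growth inhibition was measured against vehicle-treated controls.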

[5] = NCI Yeast Anticancer Drug Screen. Data for the bub3 strain (AID 167); details: S. cerevisiae bub3 mutant strain, at 50.0 µM, stronger effect = higher value
In short: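 Mutant yeast screening strain plus compound; vehicle-treated cultures serve as the 0% inhibition reference.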

[6] = NCI Yeast Anticancer Drug Screen. Data for the mlh1 rad18 strain (AID 175); details: S. cerevisiae mlh1 rad18 strain growth inhibition; at 50.0 µM; stronger effect = higher value
In short: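 Growth inhibition of the yeast strain was measured after compound exposure and expressed relative to vehicle-treated controls. The strain carries defined defects in DNA damage repair.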

SMILES | growth inhibition [1] | growth inhibition [2] | growth inhibition [3] | growth inhibition [4] | growth inhibition [5] | growth inhibition [6]
O=C1CC=NC(=S)N1 | -0.6% | 7% | 8.75% | 7.95% | -2.7% | 28.4%
C=C1C(=O)OC2CC(C)C(C(CC(C)=O)OC(C)=O)=CCC12 (centres undefined) | 0.6% | 5.1% | 3.6% | 6.8% | 6.1% | -53.7%
COc1cc(Cn2c(=S)ss/c2=N\C(=S)N(C)C)cc(OC)c1OC | 1.7% | 4.45% | -0.4% | 6.45% | -2.25% | -12%
C/C(CC(N)=O)=C1\C(=O)NN(c2ccccc2)C1=O | 23.1% | 26.4% | 48.2% | 7.3% | 40% | 36.4%
C[N+](C)(C)c1cc[c]([Sn]([c]2ccc([N+](C)(C)C)cc2)([c]2ccc([N+](C)(C)C)cc2)[c]2ccc([N+](C)(C)C)cc2)cc1 | 16.4% | -5.75% | 20.2% | 6.65% | -0.15% | 11.3%
COC(=O)C1CCC(C(=O)OC)CC1 (centres undefined) | -4.3% | -22.6% | -2.3% | -1.15% | -9% | -11.1%
CCCCCC1OCC(C)(C)CO1 | 3.95% | -2.05% | -5.45% | -9.3% | -3.05% | -9.6%
CN(C)CCSc1nc2ccccc2s1 | 7.6% | 6.55% | 28.7% | 13.3% | -16.6% | 31.1%
CNC(=O)OCc1nc(SC)n(Cc2ccccc2)c1COC(=O)NC | 15.3% | 5.9% | 11.2% | -1.1% | -1.55% | 18.5%
COC(=O)CC(NC(=O)OCc1ccccc1)C(=O)NC(CC(=O)OC)C(=O)NC(CC(=O)OC)C(=O)NC(CC(=O)OC)C(=O)NC(CC(=O)OC)C(=O)NC(CC(=O)OC)C(=O)NN (centres undefined) (Cbz-D(OMe)D(OMe)D(OMe)D(OMe)D(OMe)D(OMe)-NHNH2; configuration not given here) | -18.6% | -16.9% | -24.6% | 20.6% | 25.7% | -18.5%
OCC1SC(O)C(O)C(O)C1O (centres undefined) | 28.2% | -5.55% | 11.8% | 10.7% | 25.1% | 19.6%
COc1ccc(/C=C/C(=O)C(C)(C)CN(C)CCN(C)C)cc1 | -36% | -7.25% | -23.9% | -7.65% | -5.25% | -8.45%
CN(N=O)c1nc2c(C(N)=O)ncn2s1 | 10.2% | 16.4% | 4.95% | 2.2% | 13.9% | 24.1%
COC(=O)C(CO)NC(=O)C(CC(C)C)NC(=O)C(CC(C)C)NC(=O)OCc1ccccc1 (centres undefined) | 34.6% | 4.5% | 16.6% | 11.6% | -5.1% | 13.2%
Cc1cc2c(cc1Cl)SC(NNc1ccc([N+](=O)[O-])cc1)=NS2(=O)=O | 34.6% | 2.4% | 4.6% | -7.85% | -19.6% | 26.9%
CCN(CC)c1ccc(N=C2C=C(C(=O)Nc3ccc(C(=O)O)cc3)C(=O)c3ccccc32)c(C)c1 | -10.2% | -25% | -16.9% | 0.9% | -0.65% | -18.2%
Cn1c(=O)c2c(ncn2CN2CCN(Cn3cnc4c3c(=O)n(C)c(=O)n4C)CC2)n(C)c1=O | 2.75% | 28.2% | -7.45% | 16.1% | -63.9% | -30%
c1ccc(Cn2ccnc2CSCCSCc2nccn2Cc2ccccc2)cc1 | 17.5% | 37.2% | -5.8% | 12.9% | -0.65% | 29.9%
OC1C(O)C2OC(c3ccccc3)OC2C2OC(c3ccccc3)OC12 (centres undefined) | 7.1% | -4.85% | 0.95% | 0.1% | -15.4% | -2.35%
O=S(=O)(c1ccc(Cl)cc1)N1CCN(S(=O)(=O)c2ccc(Cl)cc2)C1 | 2.05% | 8.1% | -14.3% | -21.6% | -0.05% | 15.6%

SMILES | growth inhibition [1] | growth inhibition [2] | growth inhibition [3] | growth inhibition [4] | growth inhibition [5] | growth inhibition [6]
Nc1nc2c(c(-c3ccc(Cl)cc3)n1)CN(CCCC(=O)O)C2=O | -1.8% | 13.9% | 7.4% | -0.15% | 2.35% | 10.7%
O/N=C1\CCn2cccc21 | -12.1% | 15.1% | -18.2% | 0.25% | 19.4% | -11.2%
CC1(C)CC[C@]2(C(=O)O)[C@H](O)C[C@]3(C)C(=CC[C@@H]4[C@@]5(C)CC[C@H](OC6OC(C(=O)O)C(O)C(O)C6O)C(C)(C)[C@@H]5CC[C@]43C)[C@@H]2C1 (some centres undefined) | 93.8% (active) | 95% (active) | 94.3% (active) | 92.7% (active) | 93.9% (active) | 93.7% (active)
NCCCNC/C=C/CNCCCN | 25.8% | -0.5% | 2.7% | 11.2% | -0.8% | -2.45%
CCCCCOc1ccc(/C=C\C(=O)O)cc1 | 11.3% | 2.55% | -11.2% | -6.75% | -18.4% | -6.35%
O=C1c2ccccc2C(=O)N1CC(O)CCl (centres undefined) | -21.3% | -30.4% | -0.45% | 12% | -14.5% | -26.5%
O=C1C=C(C2OC(CI)C(O)C2O)C(=O)N1 (centres undefined) | -0.45% | 23.1% | 11.5% | -14.4% | 23.2% | -2.05%
O=C(Nc1cc([N+](=O)[O-])ccc1F)Oc1ccc(OCc2ccccc2)cc1 | 11.9% | -1.5% | 9.9% | -47.2% | -2.55% | 18.2%
Clc1ccc(CSc2cnnc(SCc3ccc(Cl)c(Cl)c3)c2SCc2ccc(Cl)c(Cl)c2)cc1Cl | 1.2% | 5.15% | 3.9% | -5.9% | -0.8% | 17.1%
CC(=O)C(C)(C)O | 45.4% | -5.55% | 48.8% | -8.7% | 14.2% | 38.9%
N=c1ccc([N+](=O)[O-])cn1O | 13.4% | 11.7% | -2% | -41.5% | -2.8% | 1.95%
COc1cc2c(c(OC)c1OC)-c1c(cc3c(c1OC)OCO3)C1OC2C(C)C1C (centres undefined) (tested in a mixture with another compound) | -23.6% | -55% | -9% | -20.4% | -20.6% | -39.2%
CC1=C(C(=O)NNC(=O)c2ccccc2O)CC(C(=O)NNC(=O)c2ccccc2O)=C(C)N1 | 45.5% | 40.5% | 10.5% | 17.2% | 64.2% | 32.4%
Nc1nc(SCc2ccccc2[N+](=O)[O-])c2[nH]cnc2n1 | 29.2% | 22.2% | 16.2% | 14.1% | 45.4% | 34%
Cc1cc(C(=O)O)c(C#N)c(=O)n1C | -1.55% | 5.3% | -12.6% | -13.6% | -12% | 8.55%
O=C1c2ccccc2C(O)(c2ccccc2)c2ccccc21 | 13.4% | 20.6% | 13.8% | -21.6% | 13.4% | 0.35%
CC[N+](C)(CC)CCOC(=O)C(c1ccccc1)C(O)C1CCCC1 (centres undefined) | -6.85% | 3.45% | -0.2% | -6.2% | 20.9% | -8.15%
C=C1SC(=Nc2c(C)cccc2Cl)N(C(=O)c2sc3ccccc3c2Cl)C12CCCCC2 | 8.05% | -16% | 2.3% | 5.6% | 8.85% | 8.75%
Cc1cccc(/C=C/C(=O)C(C)CN(C)C)c1 (centres undefined) | 41.4% | 15.6% | 63% | 30.4% | 28.6% | 39.5%
